# Test results taken from PubChem BioAssay (NCI).
# This is part of a sample that, as a whole, favours compounds with a hit. Of some 83,000 tested, about 20% had one in any assay.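 How to read the values: 0–100, growth inhibition (40 = 60% inhibited); 0, no net growth; -100 to 0, cell death (-40 = 40% of starting cells died; -100 = all dead).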 Unmarked numbers belong to inactive results. Active and inactive are the calls of the source. The calls were made as follows: active = growth percent below 10; inactive = the rest.
# Experiments:
# Experiment in all cases: NCI-60 one-dose screen, 48 h (100 = growth as untreated, 0 = no growth, -100 = all killed)
# Conditions in all cases: 10 µM unless noted
# NCI-H23 lung = system: NCI-H23 lung
# NCI-H226 lung = system: NCI-H226 lung
# NCI-H322M lung = system: NCI-H322M lung
# HOP-62 NSCLC = system: HOP-62 NSCLC
# NCI-H460 lung = system: NCI-H460 lung
# HOP-92 NSCLC = system: HOP-92 NSCLC
# NCI-H522 lung = system: NCI-H522 lung
# A549/ATCC NSCLC = system: A549/ATCC NSCLC
# 786-0 renal = system: 786-0 renal
# COLO 205 colon = system: COLO 205 colon
Structure (SMILES),growth (NCI-H23 lung),growth (NCI-H226 lung),growth (NCI-H322M lung),growth (HOP-62 NSCLC),growth (NCI-H460 lung),growth (HOP-92 NSCLC),growth (NCI-H522 lung),growth (A549/ATCC NSCLC),growth (786-0 renal),growth (COLO 205 colon)
C=C(C)[C@@H]1CC[C@]2(C)[C@H](C=CC3=C4C[C@@](C)(CO)CC[C@]4(C)CC[C@]32C)[C@@]1(C)CCCN,-37.1% (active),90.8%,-14.3% (active),-54.9% (active),-86.2% (active),-52.9% (active),-43.1% (active),-62.2% (active),-97.3% (active),-64.4% (active)
CCCCO[C@@H]1C=C2[C@H]3CC(C)(C)C(=O)C[C@]3(C(=O)O[C@@H]3O[C@H](CO[C@@H]4O[C@H](CO)[C@@H](OC5OC(C)C(O)C(O)C5O)[C@H](O)[C@H]4O)[C@@H](O)[C@H](O)[C@H]3O)CC[C@@]2(C)[C@]2(C)CC[C@H]3C(C)(C)C(=O)CC[C@]3(C)[C@@H]12 (stereo not given in full),60.3%,45.6%,84.3%,76.1%,91.8%,2.25% (active),67.9%,84.8%,29.5%,97.2%
COc1cc(Cc2cc(-c3ccccc3)nn(Cc3ccccc3)c2=O)cc(OC)c1OC,37.4%,46.2%,78.5%,66.1%,37.3%,51.1%,28.4%,19.9%,49.9%,15.5%
Cn1c2ccccc2c2c3c(c4c5cc(Br)ccc5n(C)c4c21)C(=O)N(O)C3=O,2.91% (active),14.8%,31.8%,0.364% (active),4.42% (active),40.8%,25.4%,40.3%,14.6%,23.2%
Cn1c(C#N)ccc1-c1ccc(F)c(NC(=O)c2ccc(F)cc2)c1,80.6%,105%,97.9%,75.8%,80.2%,70.5%,76.2%,83.2%,84.8%,90.9%
Cc1ccc(NC(=O)c2sc3nc(C)c(C(O)c4ccccc4)cc3c2N)cc1 (stereo not given),26.4%,57.4%,56.8%,31.2%,2.88% (active),58.8%,7.09% (active),22.7%,40.3%,-15.8% (active)
COc1ccc(C(=O)Nc2ncc(Cc3ccc(Cl)cc3)s2)cc1,30.5%,41.7%,35.7%,21.2%,5.09% (active),41.4%,-16.3% (active),17.7%,17.6%,-2.86% (active)
COc1ccc(C=Nc2c(C(=O)Nc3cccc(Cl)c3C)sc3nc(C)c(C(=O)/C=C/c4ccc(OC)cc4)cc23)cc1,31.2%,53.8%,43.1%,46.5%,8.92% (active),79.2%,0.467% (active),30.8%,21.5%,11.2%
O=C1CCCC1[n+]1ccccc1 (stereo not given),108%,105%,93.6%,80.8%,111%,97.4%,62.1%,72.3%,82.2%,86.1%
COC1/C=C/OC2(C)Oc3c(C)c(O)c4c(O)c(c(/C=N/N(c5ccccc5)c5ccccc5)c(O)c4c3C2=O)NC(=O)C(C)=C/C=C/C(C)C(O)C(C)C(O)C(C)C(OC(C)=O)C1C (stereo not given),64.3%,-47.9% (active),109%,73.1%,56.5%,79%,37.6%,57%,106%,8.26% (active)
CN1C(=O)/C(=C/c2ccc(C(=O)Nc3ncc(Cc4cccc(C(F)(F)F)c4)s3)cc2)SC1=S,37.5%,58%,69.5%,58.5%,30.1%,27.3%,35.5%,47.4%,65%,53%
Cc1c2ncccc2nc2[nH]c3ccc(OCCN(C)C)cc3c12,28.1%,32.7%,13.2%,29.3%,5.49% (active),30.3%,22.9%,5.31% (active),25.2%,19.1%
CN(C)c1ccc(/C=C2\C=C(c3nc4ccccc4s3)OC2=O)cc1,91.9%,82.2%,93.2%,91.7%,95.2%,77.8%,89.4%,94.7%,102%,102%
Cc1ccc(C2CC(c3cccc(Nc4ccncc4)c3)=Nc3c(N)nc(N)nc3N2)cc1 (stereo not given),56%,88.9%,67.4%,86.4%,23.1%,49.8%,75.7%,28.3%,36.4%,52.3%
Cc1ccc(S(=O)(=O)N2CCCN(c3nc(-c4ccccc4)nc4nc(-c5ccccc5)oc34)CC2)cc1,100%,99.5%,97.3%,101%,103%,110%,83.6%,106%,102%,124%
COC(=O)/C=C1/SC(=Nc2ccc(F)cc2)N(CCc2c[nH]c3ccc(O)cc23)C1=O,62.2%,62.5%,92.1%,27.6%,25.3%,40.2%,23.6%,69.5%,40.6%,78.2%
c1csc(-c2cn3nc(-c4c[nH]c5ccccc45)sc3n2)c1,36.9%,72.4%,25%,27%,11.2%,38.3%,-6.13% (active),35%,42.2%,5.46% (active)
O=c1ccc2ccc(OCCN3CCCCC3)cc2o1,98.4%,103%,97%,84.5%,108%,-17.3% (active),86.6%,98%,99.5%,98.5%
C=CC(=O)Nc1cccc(Oc2nccc(Nc3nnc(-c4ccc(Br)cc4)s3)n2)c1,90.8%,105%,110%,91%,101%,92%,84.4%,100%,101%,108%
COc1ccc(-c2cc(C(=O)N3N=C(c4ccc(N)cc4)CC3c3ccc(Cl)cc3)c3ccccc3n2)cc1 (stereo not given),48.1%,76.5%,52.4%,36.3%,12.8%,45.4%,-3.25% (active),16.9%,25.4%,2.76% (active)
CCOC(=O)c1ccc[nH]1,87.7%,99.3%,84.3%,83.5%,105%,80.4%,88.4%,93%,93.1%,134%
O=C1/C(=C/c2ccccn2)SC(=S)N1N1CCOCC1,96.7%,95.1%,97.5%,96.6%,104%,84.8%,86.8%,103%,103%,103%
Cc1ccc(OCCOCCOCCOCCOCCOc2ccc(C)n(O)c2=S)c(=S)n1O,14.1%,6.73% (active),21.5%,10.5%,3.62% (active),34.3%,25.8%,13.2%,-0.0239% (active),10.4%
Oc1c(I)cc(I)cc1CN(Cc1ccccn1)Cc1ccccn1,25.6%,21.7%,18.4%,18.7%,4.01% (active),24.4%,11.5%,7.57% (active),18.2%,16%
